tim23-1 inh = growth inhibitors of tim23-1 mutant yeast, primary screen, luminescence, uHTS; inhibition, % at 20 µM; 330,000 compounds, 1.3% hits; S. cerevisiae tim23-1 growth, BacTiter-Glo luminescence, 24 h;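 active means growth inhibition of the mutant yeast at or above 50%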;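 further: temperature-sensitive mutant grown at 25 °C; plate controls were DMSO-treated mutant yeast for no effect and medium wells lacking yeast for full effect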
tim10-1 inh = growth inhibitors of tim10-1 mutant yeast, primary screen, luminescence, uHTS; S. cerevisiae tim10-1 ts strain growth, BacTiter-Glo, 24 h; inhibition, % at 20 µM; 330,000 compounds, 2.2% hits;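 active means inhibition of at least 40%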;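 further: mutant grown at 25 °C; 0% = DMSO wells with yeast and 100% = wells holding no yeast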
PfHsp90 yeast 2 = growth inhibition of PfHsp90-expressing yeast, primary screen, antimalarial PfHsp90 inhibitor project, S. cerevisiae, BacTiter-Glo luminescence, single point, set 2; 310,000 compounds, 0.32% hits; inhibition, % at 9.4 µM; BacTiter-Glo ATP, 48 h; yeast lacking PDR1 and PDR3 efflux regulators;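 active means every replicate shows inhibition above about 80%, whatever the replicate mean, limit read from the data; inconclusive means mean inhibition reaches the set limit but some replicate falls short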;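 further: 0% = DMSO neutral controls and 100% = 20 µM radicicol positive controls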
Calb FLC = C. albicans growth inhibition with fluconazole, primary screen, CaCi-2 strain, Alamar Blue fluorescence | C. albicans CaCi-2 (fluconazole-resistant clinical isolate) + fluconazole, 48 h | growth inhibition, % (test concentration not listed) | 300,000 compounds, 0.57% hits | AID 1979, 2009;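 active means growth inhibition above about 58% in most replicates, limit read from the data, passing the limit was not always enough; inconclusive means exactly half the replicates above a set limit; inactive means most replicates below a set limit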;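 further: all wells also contain fluconazole at 8 µg/ml as a sub-toxic cotreatment; 0% = median of DMSO wells and 100% = median of geldanamycin control wells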
TIM10 inh = growth inhibitors of isogenic TIM10 control yeast, primary screen, counter-screen for tim10-1 yeast inhibitor project, luminescence, uHTS | S. cerevisiae TIM10 strain growth, BacTiter-Glo luminescence, 24 h | inhibition, % at 10 µM | 330,000 compounds, 1.4% hits | AID 463195, 2010;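 active means inhibition of 40% or more at the single tested concentration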;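 further: wild-type TIM10 isogenic control strain grown at permissive 25 °C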
SKKanGAS inh = S. pyogenes SKKanGAS growth inhibitors in kanamycin, primary screen, streptokinase expression inhibitor project, SKKanGAS strain, BacTiter-Glo luminescence | 300,000 compounds, 1.3% hits | AID 1662, 2009 | inhibition, % at 7.5 µM | 6 h;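 active means mean replicate score, as percent of positive control median, at least 50; inconclusive means mean below 50 but one replicate at or above 50; inactive means mean and every replicate below 50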;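 further: strain carries kanamycin resistance gene driven by streptokinase promoter and grows in 40 µg/ml kanamycin; loss of luminescence reflects streptokinase promoter inhibition or plain growth inhibition; 0% = median of DMSO wells and 100% = positive control at its reference dose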
* marks the source's active call; other numbers are inactive results; ? = inconclusive; · = no result shown. Rows were chosen to be rich in hits. Some 4.7% of all compounds tested hit in one or more screens of this group.

SMILES | tim23-1 inh | tim10-1 inh | PfHsp90 yeast 2 | Calb FLC | TIM10 inh | SKKanGAS inh
Nc1nc(CN2CCN(c3ccccc3)CC2)nc(N2CCCc3ccccc32)n1 | 29 | 38 | -13 | -6 | 24 | 88*
COc1ccc(CNC(=S)Nc2ccc(OC)cc2)cc1 | 5 | 8 | -7 | -3 | 5 | -3
Cc1ccc(C)c(CNc2ccc(S(=O)(=O)N3CCCCC3)cc2)c1 | 24 | 24 | -8 | · | 25 | ·
Cc1cccc2cc(CNCC3CCCO3)c(Cl)nc12 (stereo unspecified) | 19 | 2 | 5 | 99* | 6 | 7
C=CCn1c(NC(=O)c2ccco2)nc2ccccc21 | 19 | 13 | -2 | 6 | 4 | -8
CCCCN1CC(=O)N2[C@H](c3ccc(Cl)cc3)[C@@H]3C(=O)N(CC)C(=O)[C@@H]3[C@]2(Cc2ccccc2)C1=O | -10 | 30 | 7 | -14 | -3 | 3
COc1cnc(-c2ccccc2)nc1Oc1cccc(C)c1 | 0 | -2 | -1 | 0 | -2 | 4
O=C1C(F)=CC(COC(c2ccccc2)(c2ccccc2)c2ccccc2)OC1n1cc(F)c(=O)[nH]c1=O (stereo unspecified) | · | · | 102* | · | · | ·
Cc1cccc(CN2CCCC(C(=O)c3ccc4c5c(cccc35)CC4)C2)n1 (stereo unspecified) | 15 | 22 | -4 | -2 | 21 | 65*
Cc1ccc(C(=O)c2c(C)oc3c2C(=O)C(=O)c2ccccc2-3)cc1 | 38 | 22 | · | 29 | 23 | 93*
Cc1cccc(C(=O)NC(=S)NNC(=O)c2ccccc2Cl)c1 | 17 | 38 | 19 | 0 | 13 | 86*
O=C1CCC(C(=O)N2CCC(CO)CC2)CN1Cc1ccc(Cl)cc1 (stereo unspecified) | 9 | 4 | 1 | -11 | -3 | 3
Cc1cc(C(=O)N/N=C/c2cc([N+](=O)[O-])ccc2O)c2ccccc2n1 | 39 | 9 | -8 | 24 | 20 | 92*
CCOC(=O)c1ccc(Oc2cn[nH]c2-c2ccc(OCC(=O)NN)cc2O)cc1 | 10 | -37 | 21 | -3 | -5 | 99*
CCCCC(=O)NC(c1ccccc1OC)c1ccc2cccnc2c1O (stereo unspecified) | 34 | 3 | 106* | 96* | -38 | -2
Cc1ccc(NS(=O)(=O)c2ccc(NC(=O)c3ccccc3C(=O)O)cc2)c(C)c1 | 23 | 18 | -8 | 1 | 6 | -7
CC(C)(C)c1ccc(SCC(N)=O)cc1 | 10 | 11 | -20 | 81* | -18 | -1
Cc1ccc(OCCCC(=O)NNC(=O)c2ccccn2)cc1 | -9 | 10 | 2 | · | -3 | ·
COCCn1c(SCC(=O)N2CCCCCC2)nnc1-c1ccco1 | -5 | -5 | 19 | 2 | -4 | -4
COc1cc(-c2nc(-c3ccc4c(c3)-c3ccccc3S4(=O)=O)c(-c3ccccc3)[nH]2)cc(OC)c1O | 27 | 31 | · | 5 | -3 | 66*
COc1ccc(Cl)cc1C(=O)Nc1cccnc1Cl | 24 | 6 | 20 | -19 | -3 | -6
COc1cc(OC)cc(C(=O)NNC(=O)CN2C(=O)NC(C)(c3ccc(C)cc3)C2=O)c1 (stereo unspecified) | 16 | 6 | · | 5 | 1 | -7
COc1cc2c(cc1OC)C(C)N(C(=O)Nc1cc(C)cc(C)c1)CC2 (stereo unspecified) | 18 | 23 | -8 | -4 | 12 | 0
O=C(CSc1nnc(NC(=O)C2CC(=O)N(c3ccc(F)cc3)C2)s1)NC1CCCC1 (stereo unspecified) | 12 | 11 | -13 | 2 | 5 | 5
O=C1NN(c2ccccc2)C(=O)/C1=C/c1ccc(-c2ccc(C(=O)O)cc2)o1 | 0 | -13 | -6 | -22 | -12 | 11
SMILES | tim23-1 inh | tim10-1 inh | PfHsp90 yeast 2 | Calb FLC | TIM10 inh | SKKanGAS inh
O=C1c2cccc3cccc(c23)C(=O)N1CC1CCN(CC(O)COc2ccc3ccccc3c2)CC1 (stereo unspecified) | -73 | -91 | 19 | -5 | 37 | 70*
Cc1ccc(Cn2c(=O)n(Cc3ccco3)c(=O)c3ccccc32)cc1 | 20 | 33 | 3 | -2 | 19 | 55*
COc1ccc(C(=O)NC(=S)NNC(=O)c2cnccn2)cc1 | 9 | 14 | 94* | 118* | 13 | 34
CCc1ccc(CN2CCCC(C(=O)Nc3ccc(-c4cscn4)cc3)C2)o1 (stereo unspecified) | -9 | 0 | -1 | -10 | 2 | -9
O=C(NC1CCCc2ccccc21)c1cccc(F)c1 (stereo unspecified) | · | · | -19 | · | · | ·
O=S(=O)(c1ccc2c(c1)CCCN2)N1CCCC1 | 20 | 18 | 3 | · | 22 | ·
COc1ccccc1NC(=O)CN1CCN(c2ccccc2F)CC1 | 16 | 12 | -16 | -2 | 4 | 4
CCCCCCSc1ccc(-c2nc3ccc(C)cn3c2NCc2ccccc2)cc1OC | 13 | 18 | 6 | 0 | 13 | 33
COc1cc(/C=C2\SC(=S)N(CCC(=O)Nc3cccc(O)c3)C2=O)cc(OC)c1OC | 14 | 11 | 4 | 1 | 7 | 57*
Cc1ccc(NC(=O)CN2C(=O)S/C(=C\c3ccc(-c4cccc(C(=O)O)c4C)o3)C2=O)cc1 | 5 | 16 | · | 16 | 18 | 53*
COc1ccc(/C=N/NC(=O)CCn2cnc(-c3ccccc3)c2-c2ccccc2)cc1 | 32 | 33 | 16 | 23 | 30 | 105*
Cc1cccc(C(=O)Nc2nnc(-c3ccncc3)o2)c1 | 8 | 10 | · | 59 | -6 | -2
O=C(O)c1ccc(N2C(=O)/C(=C/c3ccc(-c4ccc([N+](=O)[O-])cc4)o3)C=C2c2ccccc2)cc1 | 32 | 33 | -37 | 1 | 40 | 104*
O=C(Cc1ccc(Br)cc1)Nc1nc2ccccc2[nH]1 | -7 | 2 | -5 | 3 | -9 | 57*
C=C(CC1([C@@H](NP(=O)(c2ccccc2)c2ccccc2)[C@H]2C[C@@H]2CCCC)CC1)c1ccccc1 | 12 | -13 | 15 | -14 | 1 | 77*
COc1ccc(NC(=O)NNC(=O)c2cc3ccccc3cc2O)cc1 | -8 | -6 | -33 | 86* | -4 | 3
CC(=O)C[C@H](O)CC(=O)[C@@H]1OC(=O)CCCCCCc2ccccc21 | 18 | 10 | 4 | · | 3 | ·

Bioassay records as filed in PubChem.
